DT40 TDP1 no CPT = qHTS for Inhibitors of human tyrosyl-DNA phosphodiesterase 1 (TDP1): qHTS in cells in absence of CPT. DT40 Tdp1-/- hTDP1 cells, no CPT, ATP luminescence, 48 h. Potency, µM (doses to about 46.2 µM), for inactives: at the top dose activity change, negative = growth inhibition, usual class: inhibitors. 420,000 tested, 15% active; also: potency is read from the fitted curve at half-maximal effect; % is scaled to controls: 0 for no effect and ±100 for the full control effect; nearly all actives have a fitted effect of over 55% in size
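Seeded 400 DT40-hTDP1 cells/well (vehicle DMSO, no 20 nM CPT); pinned compounds; ≥48 hr at 37 °C; CellTiter-Glo luminescence as viability measure.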
TDP1 inh = inhibitors of human tyrosyl-DNA phosphodiesterase TDP1 | Q9NUW8 | recombinant TDP1, AlphaScreen DNA substrate cleavage | Potency, µM (top dose mostly 130 µM), for inactives: top-dose activity change, negative = inhibition, usual class: inhibitors | 350,000 tested, 0.28% active; also: potency is read from the fitted curve at half-maximal effect; % is scaled to controls: 0 for no effect and ±100 for the full control effect; nearly all actives have a fitted effect of over 40% in size
Target sequence (Q9NUW8 whole entry, looked up): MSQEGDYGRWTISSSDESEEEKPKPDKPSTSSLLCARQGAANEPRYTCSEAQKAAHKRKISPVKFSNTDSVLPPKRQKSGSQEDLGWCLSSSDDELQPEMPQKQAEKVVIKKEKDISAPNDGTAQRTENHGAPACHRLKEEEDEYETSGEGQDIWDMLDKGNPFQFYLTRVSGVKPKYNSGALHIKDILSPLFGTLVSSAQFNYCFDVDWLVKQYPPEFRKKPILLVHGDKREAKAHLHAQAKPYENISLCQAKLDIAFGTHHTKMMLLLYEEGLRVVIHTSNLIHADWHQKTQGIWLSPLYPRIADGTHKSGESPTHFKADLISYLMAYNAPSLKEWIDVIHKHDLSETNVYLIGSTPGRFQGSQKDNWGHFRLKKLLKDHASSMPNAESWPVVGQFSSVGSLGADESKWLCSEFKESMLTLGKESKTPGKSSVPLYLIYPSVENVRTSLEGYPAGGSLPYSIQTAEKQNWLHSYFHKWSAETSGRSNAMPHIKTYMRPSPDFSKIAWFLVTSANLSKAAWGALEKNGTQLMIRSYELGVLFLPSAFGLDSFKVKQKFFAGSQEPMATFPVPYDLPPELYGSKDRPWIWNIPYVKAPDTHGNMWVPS
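E. coli-derived human Tdp1, 1 nM final. Cpd preinc 15 min RT; substrate 15 nM final, 5 min RT; AS bead mix 10 ug/ml final, 10 min RT. Signal loss = tyrosine-FITC cleavage. No-enzyme wells = max signal.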
IL-1B inflam inh = inhibitors of inflammasome signaling (IL-1 beta secretion) | AID 743279 | THP-1 LPS/ATP IL-1B secretion, AlphaLISA, 16 h; stronger effect = lower value | 360,000 tested, 4.7% active | activity change, % at 57.5 µM; in the data active = activity change below about -50%; inconclusive = mostly about -30% to -49%; also: % is scaled to controls: 0 for no effect and ±100 for the full control effect
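THP-1 cells pretreated 1 hr with compounds (up to 57.5 uM final), then stimulated with LPS (250 ng/mL final) plus ATP (1.25 mM final); secreted IL-1B measured by AlphaLISA after 16 hr, decreased signal indicating inhibition.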
HepG2 tox = kills HepG2 cells in TGF-b inhibitor counter-screen | Potency, µM (highest dose often 46.1 µM), inactives show at the top dose activity change, negative = cytotoxicity, usual class: cytotoxic | HepG2 CAGA-GFP viability, ATP luminescence, 18 h | 410,000 tested, 0.76% active; also: potency is read from the fitted curve at half-maximal effect
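HepG2 CAGA-GFP cells (1000/well, DMEM with 1% FBS) received compound, then TGF-beta at 500 pg/mL final, and were incubated 18 hours at 37 degrees C. Viability was read by CellTiter-Glo luminescence. Media-only wells were set as complete cell-killing and DMSO as no toxicity.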
TGFb inhibitor = TGF-b pathway inhibition. HepG2 CAGA-GFP TGF-b/SMAD3 reporter, GFP fluorescence, 18 h; TGF-beta stimulated, 500 pg/mL final. Potency, µM (highest dose often 46.1 µM), without a hit: at the highest dose activity, negative = inhibition, usual class: inhibitors. 410,000 tested, 1.2% active; also: potency is read from the fitted curve at half-maximal effect; % is scaled to controls: 0 for no effect and ±100 for the full control effect; nearly all actives have a fitted effect of over 65% in size
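HEPG2 CAGA-GFP, 1000 cells/well; 2 h settle, 37 C; cpd via pin tool; TGF-b 500 pg/mL final; 18 h, 37 C; GFP imaging ex488/em500-530; %Activity normalised to -TGF-b and +DMSO controls; CRC fit, curve class.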
TDP1 cell CPT = growth inhibition of DT40 Tdp1-/-;hTDP1 cells with camptothecin (screen for TDP1 inhibitors); chicken DT40 Tdp1-/-;hTDP1 cells + 20 nM CPT, ATP luminescence, 48 h; Potency, µM (doses to about 46.2 µM), for the others: top-dose activity change, negative = growth inhibition, actives largely listed as inhibitors; 420,000 tested, 12% active; AID 686979; also: potency is read from the fitted curve at half-maximal effect; % is scaled to controls: 0 for no effect and ±100 for the full control effect; nearly all actives have a fitted effect of over 55% in size
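Cell growth measured by CellTiter-Glo luminescence after a minimum 48 h, 37 C compound exposure with 20 nM CPT in Tdp1-knockout DT40 cells stably expressing hTDP1, seeded 400/well; qHTS titration format.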
* = called active by the depositor; ? = inconclusive; nt = no result given; [ ] = another dose, or the depositor's remark. This is a sample that favours compounds with a hit; in the whole collection about 18% have one here. Unless noted, calls follow the shape of the dose curve; as a rule, active = well fitted curve in the direction sought with a large enough effect; inconclusive = small, poorly fitted or top-dose-only effect, or another doubt; inactive = no such curve, though single readings can be large; an effect the other way counts as inactive or inconclusive.

SMILES	DT40 TDP1 no CPT	TDP1 inh	IL-1B inflam inh	HepG2 tox	TGFb inhibitor	TDP1 cell CPT
COCCn1c2nc(=O)n(-c3ccccc3)c(=O)c-2nc2ccccc21	11.6µM*	nt	67.8	-95.5%	?	?
CC(OC(=O)c1ccccc1NS(=O)(=O)c1cccc(C(F)(F)F)c1)C(=O)N(C)Cc1ccccc1 (configuration not stated)	23.1µM*	-2.7%	-22.7	2.1%	-15.9%	?
COc1ccc(CCNC(=S)N2CCN(S(=O)(=O)c3ccccc3F)CC2)cc1	?	0.3%	-3.0	-0.9%	2.3%	?
COc1ccc(C)cc1NC(=O)NC1CC(=O)N(c2ccc3c(c2)OCCO3)C1 (configuration not stated)	-5.3%	nt	-1.7	11.2µM*	-21.2%	-29.0%
CC1CCCCC12NC(=O)N(CC(=O)N1CCN(S(=O)(=O)c3ccc(Cl)s3)CC1)C2=O (configuration not stated)	-4.2%	nt	-8.9	1.6%	-7.0%	-3.2%
CC(C)c1ncc(CO)n1Cc1c(Cl)cccc1Cl	?	nt	2.6	-79.4%	1.5%	?
O=C(CCNC(=O)c1ccc(Cl)cc1)Nc1ccccc1N1CCCC1	-26.7%	2.4%	-7.5	-1.9%	?	-14.7%
Cc1cc(C)nc(-n2nc(C)cc2NC(=O)CN2CCc3ccccc3C2)n1	23.1µM*	4.2%	23.1	-31.5%	-15.1%	10.3µM*
CC1CN(CCOCCOc2ccccc2-c2ccccc2)CC(C)O1 (configuration not stated)	23.1µM*	nt	12.8	-17.8%	-15.0%	?
Cc1ccc(-c2[nH]c3ccccc3c2SCCNC(=O)c2ccc(S(=O)(=O)N(C)C)cc2)cc1	5.8µM*	5.9%	nt	-18.3%	-7.8%	5.8µM*
Cc1cc(C(=O)NC2CCCc3c2cnn3-c2ccc(C(C)(C)C)cc2)nn1C (configuration not stated)	16.4µM*	4.1%	5.5	-31.9%	?	8.2µM*
CCOC(=O)c1c(C)oc2ccc(N(C(=O)Oc3ccccc3)S(=O)(=O)c3ccccc3)cc12	-28.7%	-3.1%[12.3 µM]	nt	-9.3%	-14.9%	2.1%
COc1cc2c(cc1OC)CN(C(=O)c1cc(S(=O)(=O)N3CCOCC3)ccc1Cl)CC2	20.6µM*	3.0%	-22.0	-20.3%	13.9%	?
Cc1c(C(=O)N2CCCC2)sc(NC(=O)c2cccc(Cl)c2)c1C#N	25.9µM*	4.9%	-0.7	-8.2%	-1.7%	?
CS(=O)(=O)c1ccc2nc(NC(=O)c3ccc(NS(=O)(=O)c4ccc(F)c(F)c4)cc3)sc2c1	-29.8%	-0.6%	80.1	-0.5%	?	-14.7%
O=C(/C=C/c1c(F)cccc1Cl)Nc1ncccn1	0.4%	2.4%	-7.7	14.7%	-6.3%	0.7%
CN(C)S(=O)(=O)c1cccc(NC(=O)c2ccc(N3CCOCC3)c([N+](=O)[O-])c2)c1	?	1.9%	-7.2	-7.0%	3.5%	16.4µM*
O=C(OCc1cn([C@@H]2CN(CC3CCCCC3)[C@@H](c3ccccc3)C[C@H]2O)nn1)c1ccccc1	18.4µM*	nt	-0.8	-6.2%	3.0%	?
CNC(=O)c1cc(Oc2ccc(NC(=O)c3[nH]c(-c4ccccc4)c4c3C(=O)N(C)C4=O)cc2)ccn1	?	nt	37.3	24.8%	1.2%	?
CCC12CN3CC(CC)(CN(C1)C3c1c[nH]c3ccccc13)C2=O (configuration not stated)	16.4µM*	7.0%	nt	-35.0%	?	-84.7%
CC1(C(=O)NS(=O)(=O)Cc2ccccc2)CCN1C(=O)Cc1ccccc1 (configuration not stated)	-12.0%	nt	0.0	-3.2%	16.7%	4.7%
Cc1cccc(C(=O)NNC(=S)NC(=O)c2ccccc2)c1	20.6µM*	nt	?	-11.5%	-21.3%	18.4µM*
Cc1cccc(N2CCN(c3nc4ccccc4n4cnnc34)CC2)c1C	?	2.5%	6.3	-7.4%	-14.6%	25.9µM*
COc1ccc(NC(=O)C(C)(C)Oc2ccc(Cl)cc2)cn1	9.5%	-0.4%[56.1 µM]	-1.7	1.9%	9.0%	-3.3%
COc1cc(C2Nc3cccc4cccc(c34)N2)ccc1OC(C)=O	16.4µM*	-2.1%	0.0	-26.9%	-8.9%	16.4µM*
SMILES	DT40 TDP1 no CPT	TDP1 inh	IL-1B inflam inh	HepG2 tox	TGFb inhibitor	TDP1 cell CPT
CCNC(=S)Nc1ccc2c(c1)c(=O)n(C)n2Cc1cccc(C(F)(F)F)c1	23.1µM*	nt	13.4	-6.5%	-24.3%	?
CCOC(=O)C1=C(N)N(c2ccccc2)C(=O)C1	16.4µM*	4.9%	18.4	-3.8%	0.0%	7.31µM*
COC(=O)c1ccc(/C=C(\C#N)c2ccccn2)cc1	?	1.2%	24.6	-23.0%	10.8%	?
O=C1c2cc([N+](=O)[O-])ccc2-c2cc(Br)c(N=C(NO)C(F)(F)F)cc21	?	nt	-100.9*	-109.4%	-0.2%	-7.3%
COc1ccc(C(CNC(=O)CNC(=O)c2cccc(C)c2)N2CCCCC2)cc1 (configuration not stated)	-3.7%	nt	-4.5	6.3%	5.1%	-34.1%
Cc1ccc(CCNc2nc3ccccc3c3nc(-c4ccccc4)nn23)cc1	?	-1.0%	nt	7.6%	-0.2%	?
COC(=O)CCNC(=O)Cc1ccc(S(=O)(=O)N2CCCCC2)s1	?	1.8%	5.6	-0.5%	-1.6%	-24.3%
C[C@H](CO)N1C[C@H](C)[C@@H](CN(C)C(=O)Nc2ccc(C(F)(F)F)cc2)Oc2c(NC(=O)NC3CCCCC3)cccc2C1=O	?	1.1%	?	-32.2%	?	-83.7%
COc1ccc2[nH]c(=O)c(CN(C(C)=O)C3CCCCC3)cc2c1	?	5.8%	4.4	-3.1%	-23.9%	-17.1%
COc1ccccc1NC(=O)Nc1nc(CC(=O)N2CCN(c3ccccc3)CC2)cs1	?	-1.4%	?	-4.7%	-17.6%	16.4µM*
Cc1ccc(C)c(N2CCN(C(=O)c3cnn(-c4ccccc4Cl)c3C3CCN(C(=O)OC(C)(C)C)CC3)CC2)c1	13µM*	0.0%	nt	-29.8%	-8.9%	13µM*
Cc1nn2c(NCCN(C)C)c3c(nc2c1-c1ccccc1)CCCC3	1.03µM*	4.1%	-57.6*	-68.0%	11.2µM*	0.581µM*
COc1ccc(/C=N/NC(=O)c2ccoc2C)cc1OC	-3.8%	6.8%	4.9	5.5%	0.0%	-6.2%
COC(=O)c1sc2nc(CSc3ccc(Br)cc3)[nH]c(=O)c2c1C	20.6µM*	3.7%	35.1	0.8%	-24.1%	?
Cc1nc2cc(-c3ccccc3)nn2c(C)c1CCC(=O)NC(C)c1ccc2c(c1)OCCO2 (configuration not stated)	18.4µM*	2.6%	9.1	-82.4%	-12.4%	?
COc1ccc(C(CNC(=O)c2cc3ccccc3o2)N2CCCCC2)cc1 (configuration not stated)	20.6µM*	4.6%	?	-7.1%	-11.3%	?

High-throughput results deposited in PubChem BioAssay by National Center for Advancing Translational Sciences (NCATS).
